Assay results as given in ChEMBL document CHEMBL1961873, “Compounds: GSK PKIS; Assays: Nanosyn kinase panel” (2012).

Key:
[1] = molecular target: 5'-AMP-activated protein kinase catalytic subunit alpha-2 (Homo sapiens) (UniProt P54646); conditions: at 1 µM
[2] = molecular target: T1, NUAK family SNF1-like kinase 1 (Homo sapiens) (UniProt O60285); conditions: at 0.1 µM
T1 sequence (whole entry): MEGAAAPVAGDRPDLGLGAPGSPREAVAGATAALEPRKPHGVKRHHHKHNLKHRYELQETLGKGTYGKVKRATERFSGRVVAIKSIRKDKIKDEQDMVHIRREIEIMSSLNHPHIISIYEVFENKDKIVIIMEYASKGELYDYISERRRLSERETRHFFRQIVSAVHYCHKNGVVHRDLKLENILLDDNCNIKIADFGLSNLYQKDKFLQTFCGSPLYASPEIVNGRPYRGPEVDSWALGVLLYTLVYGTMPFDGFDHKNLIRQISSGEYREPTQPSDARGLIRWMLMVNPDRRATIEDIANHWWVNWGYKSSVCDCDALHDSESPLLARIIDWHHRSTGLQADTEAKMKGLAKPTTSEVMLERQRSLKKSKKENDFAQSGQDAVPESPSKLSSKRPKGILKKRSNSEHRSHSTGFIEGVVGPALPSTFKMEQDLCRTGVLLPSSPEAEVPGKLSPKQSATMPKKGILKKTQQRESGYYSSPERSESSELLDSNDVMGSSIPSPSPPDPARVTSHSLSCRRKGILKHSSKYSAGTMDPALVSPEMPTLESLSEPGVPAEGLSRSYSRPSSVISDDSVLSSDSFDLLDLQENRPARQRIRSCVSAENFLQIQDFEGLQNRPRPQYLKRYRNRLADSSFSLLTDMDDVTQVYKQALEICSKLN

[3] = molecular target: T1, NUAK family SNF1-like kinase 1 (Homo sapiens); conditions: at 1 µM
[4] = molecular target: T2, Serine/threonine-protein kinase BRSK1 (Homo sapiens) (UniProt Q8TDC3); conditions: at 0.1 µM
T2 sequence (whole entry): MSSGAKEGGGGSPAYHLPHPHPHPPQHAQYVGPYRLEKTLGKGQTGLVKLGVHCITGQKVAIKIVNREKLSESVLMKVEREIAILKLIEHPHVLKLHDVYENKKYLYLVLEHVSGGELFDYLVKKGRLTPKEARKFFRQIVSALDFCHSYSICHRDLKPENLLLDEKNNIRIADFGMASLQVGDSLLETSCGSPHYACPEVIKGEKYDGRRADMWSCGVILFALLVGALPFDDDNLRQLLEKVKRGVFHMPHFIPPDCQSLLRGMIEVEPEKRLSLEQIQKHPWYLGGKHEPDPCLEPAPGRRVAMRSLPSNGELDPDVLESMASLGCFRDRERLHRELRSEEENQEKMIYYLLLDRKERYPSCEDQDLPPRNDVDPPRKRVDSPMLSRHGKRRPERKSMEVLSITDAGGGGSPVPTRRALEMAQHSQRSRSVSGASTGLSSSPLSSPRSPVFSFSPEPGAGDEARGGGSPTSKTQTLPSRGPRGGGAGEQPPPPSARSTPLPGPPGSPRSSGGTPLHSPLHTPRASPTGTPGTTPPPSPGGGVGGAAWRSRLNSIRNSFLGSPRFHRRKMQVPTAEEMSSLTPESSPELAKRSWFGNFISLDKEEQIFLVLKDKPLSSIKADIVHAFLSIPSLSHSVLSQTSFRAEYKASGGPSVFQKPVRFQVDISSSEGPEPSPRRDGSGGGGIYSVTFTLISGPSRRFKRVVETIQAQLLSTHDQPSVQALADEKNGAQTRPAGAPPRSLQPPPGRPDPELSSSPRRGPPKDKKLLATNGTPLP

[5] = molecular target: T2, Serine/threonine-protein kinase BRSK1 (Homo sapiens); conditions: at 1 µM
[6] = molecular target: T3, Serine/threonine-protein kinase BRSK2 (Homo sapiens) (UniProt Q8IWQ3); conditions: at 0.1 µM
T3 sequence (whole entry): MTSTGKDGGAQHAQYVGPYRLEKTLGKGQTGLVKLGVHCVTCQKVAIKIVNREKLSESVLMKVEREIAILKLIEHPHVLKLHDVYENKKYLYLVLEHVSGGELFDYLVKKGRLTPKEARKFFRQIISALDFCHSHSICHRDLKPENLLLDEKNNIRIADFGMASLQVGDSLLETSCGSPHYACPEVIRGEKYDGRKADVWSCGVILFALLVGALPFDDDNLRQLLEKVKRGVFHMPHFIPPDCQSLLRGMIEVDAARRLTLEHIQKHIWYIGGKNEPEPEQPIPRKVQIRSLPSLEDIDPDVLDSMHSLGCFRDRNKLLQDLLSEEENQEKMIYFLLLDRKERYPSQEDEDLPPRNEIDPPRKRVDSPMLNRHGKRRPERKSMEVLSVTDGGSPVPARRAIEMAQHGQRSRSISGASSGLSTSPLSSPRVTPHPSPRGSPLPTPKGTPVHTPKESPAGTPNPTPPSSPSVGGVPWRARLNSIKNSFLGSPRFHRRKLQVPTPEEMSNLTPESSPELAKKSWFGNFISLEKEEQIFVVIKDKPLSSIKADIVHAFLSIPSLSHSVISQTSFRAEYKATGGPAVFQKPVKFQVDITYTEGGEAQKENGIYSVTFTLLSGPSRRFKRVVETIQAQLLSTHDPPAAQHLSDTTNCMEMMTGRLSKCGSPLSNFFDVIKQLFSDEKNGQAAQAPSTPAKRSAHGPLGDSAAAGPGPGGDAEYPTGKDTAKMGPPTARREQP

[7] = molecular target: T3, Serine/threonine-protein kinase BRSK2 (Homo sapiens); conditions: at 1 µM
[8] = molecular target: Calcium/calmodulin-dependent protein kinase type 1D (Homo sapiens) (UniProt Q8IU85); conditions: at 0.1 µM
Chain of Calcium/calmodulin-dependent protein kinase type 1D (Homo sapiens) (Q8IU85 whole entry, looked up): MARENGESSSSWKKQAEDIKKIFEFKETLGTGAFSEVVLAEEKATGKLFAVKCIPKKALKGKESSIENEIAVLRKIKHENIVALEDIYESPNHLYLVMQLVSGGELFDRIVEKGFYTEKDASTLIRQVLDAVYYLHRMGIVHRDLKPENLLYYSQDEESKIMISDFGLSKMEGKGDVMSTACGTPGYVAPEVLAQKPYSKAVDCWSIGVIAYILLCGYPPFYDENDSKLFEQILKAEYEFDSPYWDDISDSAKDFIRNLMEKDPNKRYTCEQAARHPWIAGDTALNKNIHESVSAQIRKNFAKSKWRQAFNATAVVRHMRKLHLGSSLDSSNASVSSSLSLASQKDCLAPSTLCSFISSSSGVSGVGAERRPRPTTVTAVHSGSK

[9] = molecular target: Calcium/calmodulin-dependent protein kinase type 1D (Homo sapiens) (UniProt Q8IU85); conditions: at 1 µM
[10] = molecular target: Calcium/calmodulin-dependent protein kinase type II subunit alpha (Homo sapiens) (UniProt Q9UQM7); conditions: at 0.1 µM
Chain of Calcium/calmodulin-dependent protein kinase type II subunit alpha (Homo sapiens) (Q9UQM7 whole entry): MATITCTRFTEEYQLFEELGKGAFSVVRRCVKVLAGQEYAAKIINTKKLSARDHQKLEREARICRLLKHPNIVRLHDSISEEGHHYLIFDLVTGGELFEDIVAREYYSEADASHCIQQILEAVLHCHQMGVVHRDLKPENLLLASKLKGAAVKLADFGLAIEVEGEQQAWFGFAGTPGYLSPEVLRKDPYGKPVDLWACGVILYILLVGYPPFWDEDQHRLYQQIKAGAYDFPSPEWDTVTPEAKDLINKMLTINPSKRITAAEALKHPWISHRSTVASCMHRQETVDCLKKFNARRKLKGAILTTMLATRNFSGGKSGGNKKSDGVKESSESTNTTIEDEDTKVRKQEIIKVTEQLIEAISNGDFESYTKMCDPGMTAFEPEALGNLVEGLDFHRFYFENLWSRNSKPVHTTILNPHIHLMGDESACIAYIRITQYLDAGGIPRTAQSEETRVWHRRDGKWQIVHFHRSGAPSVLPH

[11] = molecular target: Calcium/calmodulin-dependent protein kinase type II subunit alpha (Homo sapiens) (UniProt Q9UQM7); conditions: at 1 µM
[12] = molecular target: Calcium/calmodulin-dependent protein kinase type II subunit delta (Homo sapiens) (UniProt Q13557); conditions: at 0.1 µM
Chain of Calcium/calmodulin-dependent protein kinase type II subunit delta (Homo sapiens) (Q13557 whole entry): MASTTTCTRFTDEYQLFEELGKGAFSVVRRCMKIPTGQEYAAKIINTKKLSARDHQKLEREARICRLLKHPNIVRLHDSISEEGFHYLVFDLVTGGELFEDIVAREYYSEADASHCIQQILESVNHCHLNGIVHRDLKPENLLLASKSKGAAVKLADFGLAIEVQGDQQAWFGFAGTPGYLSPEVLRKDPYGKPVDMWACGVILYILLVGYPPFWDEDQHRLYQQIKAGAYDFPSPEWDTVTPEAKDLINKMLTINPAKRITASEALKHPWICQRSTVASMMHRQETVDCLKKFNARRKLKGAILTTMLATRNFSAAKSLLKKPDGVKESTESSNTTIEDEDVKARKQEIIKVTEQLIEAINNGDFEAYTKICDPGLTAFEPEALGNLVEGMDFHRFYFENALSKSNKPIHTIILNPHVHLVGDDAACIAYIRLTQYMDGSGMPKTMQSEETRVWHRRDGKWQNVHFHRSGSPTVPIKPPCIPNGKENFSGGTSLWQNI

[13] = molecular target: Calcium/calmodulin-dependent protein kinase type II subunit delta (Homo sapiens) (UniProt Q13557); conditions: at 1 µM
[14] = molecular target: T4, Calcium/calmodulin-dependent protein kinase type IV (Homo sapiens) (UniProt Q16566); conditions: at 0.1 µM
T4 sequence (whole entry): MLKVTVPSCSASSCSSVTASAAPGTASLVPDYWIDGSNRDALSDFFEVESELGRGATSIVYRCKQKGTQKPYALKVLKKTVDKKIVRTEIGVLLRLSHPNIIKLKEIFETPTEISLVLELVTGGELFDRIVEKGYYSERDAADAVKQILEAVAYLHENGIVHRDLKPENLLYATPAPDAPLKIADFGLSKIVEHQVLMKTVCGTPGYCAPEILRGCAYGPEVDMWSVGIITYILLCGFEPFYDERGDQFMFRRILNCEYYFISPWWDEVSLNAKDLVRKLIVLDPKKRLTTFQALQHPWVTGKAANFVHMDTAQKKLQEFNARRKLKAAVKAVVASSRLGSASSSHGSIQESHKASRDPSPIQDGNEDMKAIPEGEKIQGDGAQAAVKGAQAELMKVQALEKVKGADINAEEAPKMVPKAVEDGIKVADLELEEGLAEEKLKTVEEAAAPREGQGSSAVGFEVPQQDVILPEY

[15] = molecular target: T4, Calcium/calmodulin-dependent protein kinase type IV (Homo sapiens); conditions: at 1 µM
[16] = molecular target: T5, Serine/threonine-protein kinase Chk1 (Homo sapiens) (UniProt O14757); conditions: at 0.1 µM
T5 sequence (whole entry): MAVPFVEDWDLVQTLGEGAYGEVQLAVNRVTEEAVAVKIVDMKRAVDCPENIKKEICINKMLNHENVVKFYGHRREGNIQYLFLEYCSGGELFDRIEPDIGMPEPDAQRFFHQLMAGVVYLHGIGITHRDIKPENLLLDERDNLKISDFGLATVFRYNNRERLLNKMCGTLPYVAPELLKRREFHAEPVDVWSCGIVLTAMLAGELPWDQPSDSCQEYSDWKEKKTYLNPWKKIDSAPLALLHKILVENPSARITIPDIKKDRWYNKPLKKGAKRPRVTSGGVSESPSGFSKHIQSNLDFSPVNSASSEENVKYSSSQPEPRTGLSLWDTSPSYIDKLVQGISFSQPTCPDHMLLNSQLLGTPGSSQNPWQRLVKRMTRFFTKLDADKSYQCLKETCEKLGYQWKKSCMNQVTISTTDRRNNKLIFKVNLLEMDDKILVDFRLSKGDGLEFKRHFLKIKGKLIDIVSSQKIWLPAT

[17] = molecular target: T5, Serine/threonine-protein kinase Chk1 (Homo sapiens); conditions: at 1 µM
[18] = molecular target: Serine/threonine-protein kinase Chk2 (Homo sapiens) (UniProt O96017); conditions: at 0.1 µM
Chain of Serine/threonine-protein kinase Chk2 (Homo sapiens) (O96017 whole entry): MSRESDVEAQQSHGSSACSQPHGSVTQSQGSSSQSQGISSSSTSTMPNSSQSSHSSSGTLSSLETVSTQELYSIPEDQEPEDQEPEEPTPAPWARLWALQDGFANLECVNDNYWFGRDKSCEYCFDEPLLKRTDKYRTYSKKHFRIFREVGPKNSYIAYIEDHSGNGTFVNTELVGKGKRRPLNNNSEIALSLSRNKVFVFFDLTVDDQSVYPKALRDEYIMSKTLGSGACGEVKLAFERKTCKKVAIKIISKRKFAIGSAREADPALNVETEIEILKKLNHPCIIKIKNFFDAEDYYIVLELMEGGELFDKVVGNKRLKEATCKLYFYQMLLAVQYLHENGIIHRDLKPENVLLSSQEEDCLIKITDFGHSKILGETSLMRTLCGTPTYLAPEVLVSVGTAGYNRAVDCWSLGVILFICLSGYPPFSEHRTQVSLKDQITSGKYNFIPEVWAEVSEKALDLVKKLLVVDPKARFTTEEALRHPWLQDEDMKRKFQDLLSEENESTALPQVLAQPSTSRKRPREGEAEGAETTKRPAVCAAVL

[19] = molecular target: Serine/threonine-protein kinase Chk2 (Homo sapiens) (UniProt O96017); conditions: at 1 µM
[20] = molecular target: Death-associated protein kinase 1 (Homo sapiens) (UniProt P53355); conditions: at 0.1 µM;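 note: reported figure is the mean inhibition of DAPK1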
Chain of Death-associated protein kinase 1 (Homo sapiens) (P53355 whole entry, looked up): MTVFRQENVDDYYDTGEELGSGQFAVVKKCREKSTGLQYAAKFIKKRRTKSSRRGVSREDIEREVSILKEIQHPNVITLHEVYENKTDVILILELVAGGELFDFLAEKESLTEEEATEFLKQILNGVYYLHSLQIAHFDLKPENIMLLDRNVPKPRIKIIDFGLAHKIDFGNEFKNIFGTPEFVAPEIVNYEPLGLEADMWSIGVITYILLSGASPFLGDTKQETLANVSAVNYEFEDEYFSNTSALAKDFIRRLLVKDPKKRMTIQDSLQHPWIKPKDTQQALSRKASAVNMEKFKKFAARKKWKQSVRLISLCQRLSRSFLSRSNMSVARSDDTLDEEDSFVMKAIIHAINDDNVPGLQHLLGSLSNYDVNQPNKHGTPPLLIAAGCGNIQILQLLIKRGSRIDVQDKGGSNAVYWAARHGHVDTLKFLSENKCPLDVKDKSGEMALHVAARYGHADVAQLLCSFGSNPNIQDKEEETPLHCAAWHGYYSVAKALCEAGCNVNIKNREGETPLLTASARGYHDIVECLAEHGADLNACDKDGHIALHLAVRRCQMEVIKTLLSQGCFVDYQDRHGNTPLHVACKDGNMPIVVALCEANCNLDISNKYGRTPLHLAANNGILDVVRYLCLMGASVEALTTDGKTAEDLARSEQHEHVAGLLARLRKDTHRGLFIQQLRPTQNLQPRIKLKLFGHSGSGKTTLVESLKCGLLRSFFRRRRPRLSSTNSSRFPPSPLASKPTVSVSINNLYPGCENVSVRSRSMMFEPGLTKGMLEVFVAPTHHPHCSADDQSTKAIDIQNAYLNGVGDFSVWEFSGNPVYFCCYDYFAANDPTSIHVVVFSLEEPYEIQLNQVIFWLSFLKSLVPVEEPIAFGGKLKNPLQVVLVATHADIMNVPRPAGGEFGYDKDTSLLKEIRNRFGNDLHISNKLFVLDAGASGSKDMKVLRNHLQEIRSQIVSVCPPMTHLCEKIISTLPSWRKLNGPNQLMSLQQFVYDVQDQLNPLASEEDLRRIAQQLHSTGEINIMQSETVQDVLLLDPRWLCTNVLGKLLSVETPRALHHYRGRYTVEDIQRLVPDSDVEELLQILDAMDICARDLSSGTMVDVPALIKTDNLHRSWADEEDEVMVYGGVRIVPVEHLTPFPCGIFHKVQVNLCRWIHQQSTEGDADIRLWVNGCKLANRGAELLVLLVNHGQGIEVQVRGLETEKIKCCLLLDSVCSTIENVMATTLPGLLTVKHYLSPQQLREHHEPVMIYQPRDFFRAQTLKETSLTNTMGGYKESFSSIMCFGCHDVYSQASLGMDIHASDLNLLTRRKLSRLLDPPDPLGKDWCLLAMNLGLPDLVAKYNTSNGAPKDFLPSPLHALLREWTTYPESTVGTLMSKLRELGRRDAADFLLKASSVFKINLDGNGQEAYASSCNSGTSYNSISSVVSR

Chain of 5'-AMP-activated protein kinase catalytic subunit alpha-2 (Homo sapiens) (P54646 whole entry, looked up): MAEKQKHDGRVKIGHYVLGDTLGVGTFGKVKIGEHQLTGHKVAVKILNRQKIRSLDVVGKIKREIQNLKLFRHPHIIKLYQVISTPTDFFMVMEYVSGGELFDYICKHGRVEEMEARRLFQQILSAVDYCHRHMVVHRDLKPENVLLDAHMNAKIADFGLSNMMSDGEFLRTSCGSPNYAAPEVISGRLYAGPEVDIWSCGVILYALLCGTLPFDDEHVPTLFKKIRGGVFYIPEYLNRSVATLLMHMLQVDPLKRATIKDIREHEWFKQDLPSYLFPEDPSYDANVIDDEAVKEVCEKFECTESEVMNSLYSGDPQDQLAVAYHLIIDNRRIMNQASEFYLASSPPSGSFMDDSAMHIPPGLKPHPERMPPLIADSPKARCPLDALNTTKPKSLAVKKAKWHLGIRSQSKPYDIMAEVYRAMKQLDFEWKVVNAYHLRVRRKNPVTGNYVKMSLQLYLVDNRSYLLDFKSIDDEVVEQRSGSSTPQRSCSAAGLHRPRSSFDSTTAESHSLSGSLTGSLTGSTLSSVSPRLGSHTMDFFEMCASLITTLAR

| Compound | inhibition [1] [%] | inhibition [2] [%] | inhibition [3] [%] | inhibition [4] [%] | inhibition [5] [%] | inhibition [6] [%] | inhibition [7] [%] | inhibition [8] [%] | inhibition [9] [%] | inhibition [10] [%] | inhibition [11] [%] | inhibition [12] [%] | inhibition [13] [%] | inhibition [14] [%] | inhibition [15] [%] | inhibition [16] [%] | inhibition [17] [%] | inhibition [18] [%] | inhibition [19] [%] | inhibition [20] [%] |
| --- | --- | --- | --- | --- | --- | --- | --- | --- | --- | --- | --- | --- | --- | --- | --- | --- | --- | --- | --- | --- |
| Cc1cc(O)cc(C)c1/C=C/c1cncc(C(N)=O)c1 | 3.4 | 0.73 | 2.46 | 3.32 | 15 | 2.91 | 9.42 | 4.14 | 1.23 | 7.97 | 2.76 | 2.47 | 6.44 | 0.89 | 1.57 | 2.8 | 0.66 | 0.67 | 4 | 1.68 |
| CS(=O)(=O)Nc1ccc(-c2ccc3c(NC(=O)C4CC4)n[nH]c3c2)cc1 | 40 | -6.19 | 2.46 | 3.42 | 5.22 | 2.03 | 4.96 | 0.46 | 1.58 | 4.36 | 3.84 | 3.65 | 3.38 | -0.67 | -0.43 | 1.65 | 1.61 | 4.58 | 7.38 | 2.51 |
| NS(=O)(=O)c1cccc(N/C=C2\C(=O)Nc3ccccc32)c1 | 11.2 | 5.37 | 35.8 | 4.66 | 17.9 | 5.23 | 26 | 0.94 | 3.7 | 3.94 | 8.27 | 5.11 | 16.3 | 1.25 | 2.86 | 9.31 | 14.3 | 10.6 | 32.8 | 10.6 |
| CN(C)CCNC(=O)Nc1ccc(N(C)c2ccnc(Nc3ccc(CS(C)(=O)=O)cc3)n2)cc1 | 7.2 | 14.5 | 57.9 | 2.43 | 5.89 | 2.14 | 4.34 | 0.53 | 1.18 | 4.92 | 4.63 | 4.54 | 5.02 | 0.83 | -0.68 | 3.83 | 0.79 | 3.72 | 11.9 | 3.93 |
| CN(c1ccc(NC(=O)NCCN2CCOCC2)cc1)c1ccnc(Nc2ccc(CS(C)(=O)=O)cc2)n1 | 4.4 | 8.2 | 41.6 | -2.24 | 4.74 | 2.43 | 5.48 | -0.41 | 0.15 | 1.72 | 1.11 | 1.06 | 3.97 | -3.18 | -5.39 | 4.02 | 3.14 | 2.01 | 6.85 | 4.05 |
| CC1=C(C(=O)Nc2ccc3[nH]ncc3c2)C(c2ccc(F)cc2)N=C(c2ccc(C(F)(F)F)nc2)N1 (stereo not given) | 4.16 | 2.72 | -3.57 | 1.01 | 3.19 | 0.18 | 5.63 | 0.25 | 1.37 | 0.55 | 2.04 | 0.67 | 3.6 | 0.82 | 1.17 | 0.19 | 3.03 | 1.5 | 2.24 | 0.86 |
| Cc1nnc(-c2cccc(-c3ccc(C(=O)NCC4CC4)cc3)c2)o1 | 4.4 | 3.1 | 2.61 | 0.57 | 2.35 | 6.6 | 3.96 | -0.22 | 0.22 | 5.78 | 3.99 | 3.26 | 6.04 | -2.72 | -2.97 | 4.9 | 5.14 | 3.86 | 4.86 | 5.32 |
